# Measurements reported in PubChem BioAssay AID589 (National Center for Advancing Translational Sciences (NCATS), 2007).
# Screen size: about 59,000 compounds; about 6,200 (11%) were called active. Not shown: some 9% with an inconclusive outcome. The sample holds actives, similar compounds and a random draw of the others, so the mix is not that of the screen. Cut-off read from the data, not from the text of the source: active = max dye-equivalent concentration above about 10 nM; inconclusive = mostly about 1.1 nM to 9.6 nM; inactive = weaker than that.
# Experiment: qHTS Assay for Spectroscopic Profiling in 4-MU Spectral Region
# Conditions: compound autofluorescence, 340/450 nm, 4-MU equivalents; active compounds read high
# How it was run: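 Intrinsic fluorescence at 340/450 nm (ex/em) was read after 15 min at room temperature in pH 8.0, 100 mM Tris. Each compound concentration expressed as 4-MU-equivalent concentration from a six-point 4-MU standard series on each plate.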
row,Compound,max dye-equivalent concentration
1,CCOC(=O)C1CCN(C(=O)C2CCN(S(=O)(=O)N3CCCC3)CC2)CC1,inactive
2,CCOC(=O)CSc1nc2c(c(=O)n(Cc3ccccc3Cl)c(=O)n2C)n1C,inactive
3,COc1ccc(N(CC(=O)NC(C)(C)C)C(=O)c2ccco2)cc1,inactive
4,Cc1ccccc1NC(=O)c1cc(S(=O)(=O)N2CCOCC2)cs1,inactive
5,CCC(CC)C(=O)Nc1cc(C(=O)OC)cc(C(=O)OC)c1,inactive
6,Cc1cc(Cl)c(S(=O)(=O)NCCC(=O)O)cc1OCC(N)=O,inactive
7,CC(C)(CSc1nncn1/N=C/c1ccco1)NS(=O)(=O)c1ccc(Cl)cc1,inactive
8,Cc1ccc(C(=O)NCC(=O)O)cc1S(=O)(=O)N1CCCCC1,inactive
9,O=C(Nc1nc2cc3c(cc2s1)OCCO3)c1cccc(S(=O)(=O)N2CCOCC2)c1,18 nM (active)
10,COc1cccc(OCC(=O)Nc2ccccc2C(N)=O)c1,inactive
11,O=C(Nc1ccccc1-c1nnn(CC(=O)N2CCN(c3ccccc3)CC2)n1)c1cccs1,inactive
12,CN1CCc2c(sc3c2c(NCc2ccco2)nc2nnnn23)C1,380 nM (active)
13,Cc1cccc(NC(=O)C2CCCN2S(=O)(=O)c2ccc(F)cc2)c1C (centres undefined),inactive
14,CCn1c(SCC(=O)Nc2cc(C)ccc2C)nnc1-c1cnccn1,inactive
15,N#CC(C(=O)c1ccc(S(=O)(=O)N2CCCCCC2)cc1)c1nc2ccccc2[nH]1 (centres undefined),24 nM (active)
16,O=C(CSc1nnc(-c2ccoc2)o1)N1CCOCC1,inactive
17,CCOC(=O)c1c(-n2cnnn2)sc(C)c1C,inactive
18,COc1ccccc1CNc1nc(-c2c(C)noc2C)nc2ccccc12,inactive
19,CCCn1c(O)c(CN2CCCC(C)C2)c(C)c(C#N)c1=O (centres undefined),13 nM (active)
20,CCOc1ccc(-c2nnc3ccc(SC)nn23)cc1,12 nM (active)
21,COc1c(C(=O)N2CCCC2)ccc2ccccc12,inactive
22,COc1ccc(N2C(=O)c3cccc4cccc(c34)C2=O)nn1,160 nM (active)
23,Cc1nc2nc(CSc3nc4ccccc4s3)cc(=O)n2[nH]1,inactive

row,Compound,max dye-equivalent concentration
1,CN(C)C(=O)c1ccc(-c2cncnc2Nc2ccccc2)cc1,inactive
2,Cc1ccsc1C(=O)OCC(=O)c1cc2ccccc2o1,inactive
3,COc1ccccc1-c1cc(NCc2cccs2)ncn1,inactive
4,CN(C(=O)c1ccccn1)c1nnc(-c2ccccn2)s1,inactive
5,Cc1cccc(CNc2ccnc(-c3cccnc3)n2)c1,inactive
6,Cn1c(=O)n(CCc2ccccc2)c(=O)c2c1nc1n2CCCN1c1ccccc1,inactive
7,O=C(Cn1c(=O)n(Cc2ccco2)c(=O)c2ccccc21)NCC1CCCO1 (centres undefined),inactive
8,Cc1ccnc(N2CCC(C(=O)NC3CCCCCC3)CC2)n1,inactive
9,CSc1sc(C)cc1C1C(C#N)=C(N)N(c2cccnc2)C2=C1C(=O)CCC2 (centres undefined),inactive
10,CCOC(=O)C1CCN(C(=O)CC2C(=O)N(Cc3ccccc3)C(C)c3nc4ccccc4n32)CC1 (centres undefined),inactive
11,COc1cccc(N(CC(=O)Nc2cccc(N(C)S(C)(=O)=O)c2)S(C)(=O)=O)c1,inactive
12,COC(=O)c1sc(NC(=O)c2ccc(OC)cc2OC)nc1C,inactive
13,COc1ccccc1C(=O)NCCn1cc(SCC(=O)NCc2ccco2)c2ccccc21,inactive
14,COc1ccc(S(=O)(=O)N2CCOCC2)cc1C(=O)Nc1nc2ccccc2s1,35 nM (active)
15,CCc1ccc(-c2nnn(Cc3nc4ccccc4s3)n2)cc1,inactive
16,CCN(Cc1ccncc1)C(=O)[C@@H](CO)c1ccccc1,inactive
17,CN1C(=O)c2ccc(NC(=O)c3c(F)c(F)c(F)c(F)c3F)cc2C1=O,98 nM (active)
18,Cn1c(=O)c2c(nc(OCc3cccnc3)n2Cc2ccccc2)n(C)c1=O,inactive
19,COc1ccc(OC)c(NC(=O)CCN2CCC(C)CC2)c1,inactive
20,COCCn1nnnc1C(c1cc2ccc(OC)cc2[nH]c1=O)N1CCc2ccccc2C1 (centres undefined),17 nM (active)
21,Cc1ccc(-n2nc3cc(Cl)c(NC(=O)c4ccco4)cc3n2)cc1,54 nM (active)
22,c1csc(CN2CCN(Cc3cccs3)C2c2cccs2)c1,inactive
23,COC(=O)c1ccc(Oc2nc(Nc3ccc(F)cc3)nc(N3CCCC3)n2)cc1,inactive

row,Compound,max dye-equivalent concentration
1,O=C(O)C1CCN(c2ncnc3ccc(-c4ccccc4C(F)(F)F)cc23)CC1,inactive
2,Cc1ccc(F)cc1NC(=O)c1cccc(N(C)C)c1,inactive
3,COc1ccc2oc(=O)c(C(=O)N3CCCc4ccccc43)cc2c1,inactive
4,Cc1ccc(/C(=C/CN2CCCC2)c2ccccn2)cc1,inactive
5,COC(=O)c1cc(Cl)c(NC(=O)c2ccco2)cc1OC,inactive
6,COc1ccc(OCc2cccc(C(=O)N3CCCC3)c2)cc1,19 nM (active)
7,Cc1noc(C)c1-c1nccc(N2CCOCC2)n1,inactive
8,COc1ccccc1-n1cnc2cc(C(=O)NCC3CCCO3)ccc21 (centres undefined),inactive
9,CCCCCOC(=O)C1=C(C)Nc2nnnn2C1c1ccc(OC)c(OC)c1OC (centres undefined),inactive
10,Nc1nc2n(n1)C(c1ccco1)CC(c1ccc(Cl)c(Cl)c1)N2 (centres undefined),inactive
11,CCOc1ccc(NC(=O)Nc2ccc(N(C)C(C)=O)cc2)cc1,inactive
12,C[C@H](CCC(=O)NCC(=O)O)[C@H]1CC[C@H]2[C@H]3[C@@H](C[C@@H](O)[C@]12C)[C@]1(C)CC[C@H](O)C[C@@H]1C[C@@H]3O,inactive
13,c1cnn(-c2cc(N3CCOCC3)ncn2)c1,inactive
14,Nc1nonc1-c1nc2ccccc2n1Cc1ccc(F)cc1,inactive
15,Cc1cc(C(=O)NCCCc2ccccc2)no1,inactive
16,CC(C)c1nnc(NC(=O)C2CCCN2S(=O)(=O)c2ccc(Cl)cc2)s1 (centres undefined),inactive
17,COCCNc1cc(-c2c(C)noc2C)ncn1,11 nM (active)
18,N#CCSc1nc2ccccc2c(=O)n1-c1ccccc1,inactive
19,c1ccc2c(Nc3ccncc3)nc(-c3ccoc3)nc2c1,inactive
20,COc1ccc2[nH]cc(CCNc3cc(-c4ccccc4CN(C)C)ncn3)c2c1,inactive
21,CCCCCN(C(=O)NC(=O)Nc1ccccc1OC)S(C)(=O)=O,inactive
22,Cc1ccc(C)c(S(=O)(=O)N2CC(=O)Nc3ccccc32)c1,inactive
23,Cc1cc2c(cc1C)NC1=C(N2)O[C@H](c2c[nH]c3ccc(COc4ccccc4)cc23)C1=O,inactive

row,Compound,max dye-equivalent concentration
1,CCCCCN(C(=O)NC(=O)Nc1ccccc1C)S(C)(=O)=O,inactive
2,Cc1ccc(S(=O)(=O)c2c(N)n(C)c3nc4ccccc4nc23)cc1,2500 nM (active)
3,O=C(O)c1ccc(C(=O)c2ccccc2C(=O)O)cc1C(=O)O,inactive
4,CCCC(=O)Nc1ccc(C(=O)NCCCn2ccnc2)cc1,inactive
5,O=c1oc2c(CN3CCCCC3)c(O)ccc2c2c1CCCCC2,12000 nM (active)
6,Cc1nonc1OCCn1nnnc1N,inactive
7,Cc1ccnc(N2CCN(C(=O)CSc3nc4ccccc4nc3N3CCCCC3)CC2)c1,29 nM (active)
8,O=C(O)Cc1ccc(NC(=O)c2cccs2)cc1,inactive
9,COc1ccc(NC(=O)c2c(SC)nsc2SC)cc1,inactive
10,CCOc1ccc(CNC(=O)C2CCC(=O)N2C2CCCC2)cc1OC (centres undefined),inactive
11,COc1ccc(OC)c(C(=O)CSc2nnc(-c3cccs3)o2)c1,150 nM (active)
12,CC(C)C(=O)N1CCN(c2nc(-c3ccccc3)c3c(c2C#N)CC(C)(C)OC3)CC1,190 nM (active)
13,CCNc1nc(SCCOc2ccccc2)nc(N(C)C)n1,inactive
14,CNC(=O)NCCN1CCCC1=O,inactive
15,S=c1[nH]nc(SCc2ccccc2Cl)c2[nH]cnc12,inactive
16,COc1ccc(-c2nc3n(c2Br)CCC3)cc1,inactive
17,CCOC(=O)CSc1nnc(CNC(=O)c2cccs2)n1-c1ccccc1,inactive
18,Cc1ccc(-c2noc(CCC(N)=O)n2)cc1,inactive
19,O=C(O)[C@@H](O)Cc1ccccn1,inactive
20,CS(=O)(=O)N(CC(=O)NCc1ccco1)c1ccc2c(c1)OCO2,27 nM (active)
21,O=C(c1cccc2ccccc12)N1CCN(c2ccccc2F)CC1,inactive
22,CCC(=O)Nc1ccccc1N1CCN(S(C)(=O)=O)CC1,inactive
23,Cc1ccccc1N1CC(c2nc3ccccc3[nH]2)CC1=O (centres undefined),inactive

row,Compound,max dye-equivalent concentration
1,Cc1ccc2c(c1)C(O)(CC(=O)c1cccnc1)C(=O)N2 (centres undefined),inactive
2,CCOc1cc(-c2nc3cc(C)ccn3c2NCC2CCCO2)ccc1O (centres undefined),68 nM (active)
3,CCOC(=O)N1CCN(C(=O)c2cc3c(ccc4ccccc43)oc2=O)CC1,1500 nM (active)
4,Cc1nnc(SCC(N)=O)n1CC1CCCO1 (centres undefined),inactive
5,O=C(Nc1cccc(NC(=O)N2CCN(c3ccccc3)CC2)c1)N1CCN(c2ccccc2)CC1,inactive
6,COc1ccc(CNC2CCCCC2)cc1,inactive
7,O=C(NCCC1=CCCCC1)C1CCN(Cc2cnn(-c3ccccc3)c2-n2cccc2)CC1,inactive
8,O=C(c1ccc([N+](=O)[O-])cc1)[C@@H](Br)[C@@H](Br)c1ccnc2ccccc12,inactive
9,Cc1cc(Cl)ccc1OCC(=O)Oc1c(Cl)c(Cl)c(Cl)c(Cl)c1Cl,inactive
10,COc1ccccc1CNC(=O)CCCn1c(=O)c2ccccc2n(CC(=O)NC2CCCC2)c1=O,inactive
11,Cn1nc(-c2ccc(N3CCOCC3)c(NC(=O)c3ccccc3)c2)c2ccccc2c1=O,inactive
12,Cc1cc(C)c2cc(CN(Cc3cccs3)Cc3nnnn3CC3CCCO3)c(=O)[nH]c2c1 (centres undefined),inactive
13,COc1ccc(Oc2ncc3nc(C)c(=O)n(-c4ccccc4)c3n2)cc1,inactive
14,CCn1cc(C(=O)N2CCN(C3CCCCC3)CC2)c2cc(OC)c(OC)cc2c1=O,inactive
15,COCCNc1ccnc(-c2cccc(NS(C)(=O)=O)c2)n1,inactive
16,Cc1ccc(OCc2nc(C#N)c(N3CCCC3)o2)cc1,inactive
17,C[C@@H]1C[C@H]2[C@@H]3C[C@H](F)C4=CC(=O)C=C[C@@]4(C)[C@]3(F)[C@H](O)C[C@]2(C)[C@@]1(O)C(=O)CO,inactive
18,Cc1ccccc1Nc1nnc(C)c(=O)[nH]1,inactive
19,O=C(NC1CCCCC1)c1ccc2c(=O)n(CC3CCCO3)c(=O)[nH]c2c1 (centres undefined),16 nM (active)
20,COc1ccc(CCn2nnnc2C(c2ccccc2)N2CCN(C)CC2)cc1OC (centres undefined),inactive
21,COc1cccc(C(=O)Nc2c3c(nn2-c2cccc(C)c2C)CS(=O)(=O)C3)c1OC,inactive
22,CC1(C)CC(=O)c2cc(OCC(=O)NCC3CCCO3)ccc2O1 (centres undefined),1700 nM (active)
